Experimental data as given in ChEMBL document CHEMBL1157539, “Thousands of chemical starting points for antimalarial lead identification” (Nature, 2010).

Tests used:
Type in all cases: functional
Plasmodium falciparum [1] = assay: GSK_TCMDC: Inhibition of Plasmodium falciparum 3D7 in whole red blood cells, using parasite LDH activity as an index of growth. Test compounds present at 2uM
Plasmodium falciparum [2] = assay: GSK_TCMDC: Inhibition of Plasmodium falciparum Dd2 in whole red blood cells, using parasite LDH activity as an index of growth. Test compounds present at 2uM
HepG2 = assay: GSK_TCMDC: Percent inhibition of human HepG2 cell line. Test compounds present at 10uM.

Structure (SMILES) | Inhibition (Plasmodium falciparum [1]) | Inhibition (Plasmodium falciparum [2]) | Inhibition (HepG2)
N#Cc1ccc(N/C(=N\c2cccc(Cl)c2Cl)NC2Cc3ccccc3C2)c(O)c1 | 94% | 77% | 15%
O=C(Nc1ccc(Br)c(C(F)(F)F)c1)c1cccc([N+](=O)[O-])c1 | 94% | 3% | 24%
CCN(CC)CCN(Cc1ccc(-c2ccc(C(F)(F)F)cc2)cc1)C(=O)Cn1c(CCc2cc(F)cc(F)c2F)nc(=O)c2ccccc21.O=C(O)C(O)C(O)C(=O)O | 100% | 77% | 36%
CC(C)c1sc(N2CCN(C)CC2)nc1C(=O)NCCc1ccc(Cl)c(Cl)c1.O=C(O)C(F)(F)F | 98% | 79% | 10%
Cc1ccccc1C1CCN(C2CCC(NC(=O)/C=C/c3ccc(C(F)(F)F)cc3)CC2)CC1 (stereo not given) | 95% | 19% | 64%
CCOc1ccccc1C1CCN(CCCCNC(=O)c2ccc(NC(=O)c3ccc(Cl)cc3)cc2)CC1 | 95% | 27% | 13%
COc1cc2c(Nc3cccc(NC(=O)c4ccccc4)c3)ncnc2cc1OCCCN1CCOCC1 | 100% | 100% | 0%
O=C(NCCCN1CCN(c2cccc(Cl)c2)CC1)c1ccc(-c2nc3cc(Cl)c(Cl)cc3[nH]2)c(F)c1 | 100% | 72% | 3%
CCCCC(=O)Nc1ccc(Nc2nc(C)cc(N3CCCC3)n2)cc1 | 100% | 67% | 38%
N#Cc1cccc(Nc2cc(C(F)(F)F)nc(Nc3ccccc3)n2)c1.O=C(O)C(F)(F)F | 92% | 17% | 7%
